Source: PubChem BioAssay AID493216 (National Center for Advancing Translational Sciences (NCATS), 2011)
Activity calls are given as the source filed them. Calls come from the whole dose curve.

molecular target: Polyunsaturated fatty acid lipoxygenase ALOX12 (Homo sapiens) (UniProt P18054); assay: Inhibitors of 12-hLO (12-human lipoxygenase): Cuvette-Based Hit Assay for Validation of Followup Compounds; settings: purified 12-hLO, cuvette absorbance 234 nm
Description: The enzyme activity of 12-hLO was determined by a direct measurement of product formation by monitoring the absorbance at 234 nm in a 2 mL cuvette. IC50 values of inhibitors were obtained by measuring the enzymatic rate at a variety of concentrations (Carroll et al, Segraves et al). This assay was used to validate actives or inconclusive putative inhibitors identified in the primary screen (see related BioAssay AIDs). Assay Provider: Holman, T.R., University of California, Santa Cruz Screening Center PI: Austin, Christopher P. Screening Center: NIH Chemical Genomics Center
For control experiments, 2 mL of substrate buffer (10 uM arachidonic acid / 25 mM HEPES / 0.01% (v/v) Triton X-100, pH 8.0) was aliquoted in a cuvette with a magnetic stir bar. After equilibrium was ensured, an aliquot of inhibitor solvent was added (DMSO), and equilibrium was once again assured. The reaction was started by adding enzyme to the cuvette and the reaction was followed until completed. The inhibition experiments were performed as above, except the actual inhibitory compound was added instead of vehicle. To achieve an IC50, typically 5 concentrations of the inhibitor were studied. If the inhibitor concentration was constant, then five different reaction volumes were used. Step \ Parameter \ Value \ Description 1; UV-Vis; 234 nm; Equilibration 2; Reagent; 2 mL; Substrate buffer 3; UV-Vis; 234 nm; Equilibration 4; Reagent; varies; Compound 5; UV-Vis; 234 nm; Equilibration 6; Reagent; 50-200 nM; Enzyme 12-hLO 7; UV-Vis; 234 nm; Enzymatic reaction Step \ Notes 1; Blank cuvette to air. 2; 10 uM AA, 25 mM HEPES, 0.01% Triton X-100, pH 8. 3; No change in absorbance ensured. 4; Compound vehicle or compound in various concentrations depending on potency. 5; No change in absorbance ensured. 6; Enzyme concentration to achieve reaction rate between 0.02 and 0.04 AU/s. 7; Enzymatic reaction visualized until completion.

Sequence of Polyunsaturated fatty acid lipoxygenase ALOX12 (Homo sapiens) (P18054 whole entry, looked up): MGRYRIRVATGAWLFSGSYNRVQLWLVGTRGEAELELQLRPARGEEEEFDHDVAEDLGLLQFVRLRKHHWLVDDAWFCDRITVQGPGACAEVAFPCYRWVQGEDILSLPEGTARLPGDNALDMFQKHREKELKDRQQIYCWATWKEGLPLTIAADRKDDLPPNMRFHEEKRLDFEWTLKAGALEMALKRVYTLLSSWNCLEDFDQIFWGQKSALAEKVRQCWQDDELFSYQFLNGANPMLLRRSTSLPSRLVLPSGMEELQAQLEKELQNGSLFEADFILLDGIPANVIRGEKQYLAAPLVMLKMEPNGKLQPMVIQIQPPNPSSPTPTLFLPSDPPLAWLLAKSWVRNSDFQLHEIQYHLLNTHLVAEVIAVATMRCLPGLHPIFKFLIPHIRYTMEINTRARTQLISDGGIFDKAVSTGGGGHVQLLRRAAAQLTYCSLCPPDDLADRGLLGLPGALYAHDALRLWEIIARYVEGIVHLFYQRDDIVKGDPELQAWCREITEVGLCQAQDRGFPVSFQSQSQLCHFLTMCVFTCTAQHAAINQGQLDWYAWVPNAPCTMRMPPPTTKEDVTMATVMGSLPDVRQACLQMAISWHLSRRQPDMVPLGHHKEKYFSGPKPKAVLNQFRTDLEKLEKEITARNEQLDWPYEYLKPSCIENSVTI

Potency, active:
Cc1ccc(C(=O)/C=C/c2c[nH]c3ccccc23)cc1 34.6 µM
Oc1ccccc1-c1cc(-c2ccccc2Cl)[nH]n1 16 µM
Cc1[nH]nc(-c2ccc(O)cc2O)c1-c1ccc(Cl)cc1 19 µM
c1ccc(-c2nc(NCc3cccnc3)c3oc4ccccc4c3n2)cc1 14 µM
CSc1ccc(S(=O)(=O)Nc2ccc(S(=O)(=O)Nc3ccc(C)cc3)cc2)cc1 21.1 µM
COc1cccc(-c2cnc(NCc3cc(Cl)ccc3O)n2C)c1 32.7 µM
CCCOC(=O)c1ccc(Oc2cn[nH]c2-c2ccc(OC)cc2O)cc1 26.8 µM
COc1ccc(-c2n[nH]c(C)c2-c2ccc(Cl)cc2)c(O)c1 19.4 µM
Oc1ccc(-c2csc(-c3ccccc3)n2)cc1O 0.94 µM
CCOc1ccc(-c2[nH]ncc2Oc2cccc(OC)c2)c(O)c1 28.1 µM
COc1cc(CNc2ccc(N3CCCC3)cc2)ccc1OCc1ccccc1 25 µM
Oc1ccc(-c2nc(-c3ccc(O)c(O)c3)cs2)cc1 0.7 µM
N#CC1=C(N)Oc2n[nH]c(-c3cccs3)c2C1C1CCCCC1 (stereo not given) 7.69 µM
COc1ccc2nc(NC(=O)c3cccc(OCc4c(C)noc4C)c3)sc2c1 36.7 µM
Cc1ccc(S(=O)(=O)Nc2ccc(NC(=O)Nc3cccc(C(F)(F)F)c3)cc2)cc1 35 µM
COc1ccc(-c2[nH]ncc2-c2ccc(Cl)cc2)c(O)c1 28.6 µM
Oc1ccc(Cl)cc1-c1cc(-c2ccco2)[nH]n1 21.5 µM
O=C(Nc1nnc(-c2ccccn2)o1)c1ccc(Br)cc1 3.26 µM
O=C(/C=C/c1ccc(O)c(O)c1)c1ccc(S(=O)(=O)N2CCCCCC2)cc1 27.2 µM
COc1ccc(NC2=NCC(Cc3ccc(Br)cc3)S2)cc1 (stereo not given) 36.6 µM
CC(Oc1ccc(Cl)cc1Cl)C(=O)NC1=NN(c2ccccc2)C(=O)C1 (stereo not given) 15.5 µM
Cc1cc(Cl)cc(Cl)c1OCC(=O)NCc1ccco1 20.4 µM
CC1=NN(c2ccc(Cl)cc2)C(=O)C1C(c1cccc(O)c1)c1c(C)[nH]n(-c2ccc(Cl)cc2)c1=O (stereo not given) 7.55 µM
CC1=NN(c2ccc(Cl)cc2)C(=O)C1C(c1ccccc1O)c1c(C)[nH]n(-c2ccc(Cl)cc2)c1=O (stereo not given) 18.9 µM
COc1cc(CNc2ccc(O)cc2)cc(Br)c1OCc1ccccc1F 24.1 µM
COc1ccc(Cc2nc(C(=O)Nc3ccc(OC)cc3)cs2)cc1 35.8 µM
CN(C)c1nccc(N(Cc2ccccc2)Cc2ccccc2)c1C#N 15.7 µM
Cc1ccc(NC(=O)Nc2cccs2)c(Cl)c1 22.4 µM
Oc1ccccc1-c1cc(-c2ccc3c(c2)OCCO3)n[nH]1 31.3 µM
Cc1oc2c(O)c(O)ccc2c(=O)c1-c1cnn(-c2ccccc2)c1 15.5 µM
CCc1cc(-c2[nH]ncc2-c2ccc3c(c2)OCO3)c(O)cc1O 22.2 µM
O=C(CSc1n[nH]c(-c2ccccc2)n1)c1ccc(O)c(O)c1 24.2 µM
Cc1ccc(S(=O)(=O)Nc2nc(C)c(NC(=O)Nc3ccc(Cl)cc3Cl)s2)cc1 2.35 µM
O=S(=O)(Nc1ccc(O)c(Sc2nc3ccccc3s2)c1)c1ccc(Cl)cc1 8.77 µM
Oc1ccccc1-c1cc(-c2cccc(F)c2)n[nH]1 18.9 µM
CSCCC(NC(=O)c1ccc(Cl)cc1)C(=O)OCC(=O)Nc1ccc(C#N)cc1 (stereo not given) 18.3 µM
CCc1cc(-c2n[nH]c(C)c2Oc2ccc(C(C)C)cc2)c(O)cc1O 20.2 µM
O=C(Nc1nnc(-c2ccc(Cl)cc2)o1)c1ccccc1Br 18.3 µM
Cc1[nH]nc(-c2ccc(O)cc2O)c1Oc1ccccc1 27 µM
Cc1ccc(C(=O)Nc2nnc(-c3ccco3)o2)cc1C 15.7 µM
